HIF-2a inh: blocks HIF-2a reporter activity; inhibition, % at 18.8 µM; 786-0 RCC cells HIF-2a reporter, luciferase luminescence, overnight; 0.72% of 360,000 active; AID 624352;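 active = inhibition of the luminescence signal of 40% or more relative to plate controls, in a single-dose primary screen at 18.75 µM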
HSP90 refold inh: inhibitors of HSP90 luciferase refolding in rabbit reticulocyte lysate | luciferase refolding luminescence, 3 h | inhibition, % at 5.6 µM | 0.91% of 290,000 active;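 active = inhibition above the screen-wide mean plus 3 SD, computed separately per campaign, cut at about 16% in these data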;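 note: inhibitors lower the luminescence because luciferase stays unfolded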
aSyn UTR inh: 5' untranslated region of α-synuclein, MLPCN primary screen | alpha-synuclein 5'UTR reporter, inhibitor activity | inhibition, % (tested at 7.5 µM) | 0.82% of 300,000 active | AID 1813; in the data active = inhibition above about 60%;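 note: H4 neuroglioblastoma cells stably carrying SNCA 5'UTR luciferase fusion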
TROY NFkB inh: inhibitors of TROY-dependent NF-kB signaling; Q293 LMP1-TROYcd NF-kB luciferase reporter, 4 h; 0.98% of 360,000 active; inhibition, % at 10 µM;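 active = compounds whose plate-normalised and pattern-corrected inhibition of the luciferase reporter signal at the single screening dose is 50% or more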
TRAIL sens C8: sensitizes caspase-8 expressing cells to TRAIL | 1% of 360,000 active | NB7+C8 cells + TRAIL, ATPlite viability luminescence | AID 624354 | inhibition (viability loss, TRAIL sensitization), % at 10 µM;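 active = compounds causing at least 50% loss of cell viability in the single-dose screen, relative to plate controls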
TWEAK Fn14 block: TWEAK-Fn14 signaling inhibition; TWEAK-stimulated Fn14 reporter cells, luciferase luminescence, 8 h; inhibition, % at 10 µM; 2% of 360,000 active; AID 1159606; in the data active = inhibition above about 50%
Numbers stand for hits; 0 = inactive; - = no result shown. An excerpt weighted towards active compounds, which were near 3.9% of everything screened.

SMILES	HIF-2a inh	HSP90 refold inh	aSyn UTR inh	TROY NFkB inh	TRAIL sens C8	TWEAK Fn14 block
COCCn1c(SCC(=O)Nc2c(C)n(C)n(-c3ccccc3)c2=O)nnc1-c1ccncc1	0	-	-	0	0	0
COc1ccc(CN(C)C(=O)c2cc(-c3ccccc3)nc3ccc(C)cc23)c(OC)c1	0	-	-	0	0	53
Oc1ccc(C[C@H]2CN([C@@H](Cc3ccc(O)cc3)CN3CCC[C@@H]3CN3C(=S)NC[C@@H]3Cc3ccccc3)C(=S)N2CC2CCCCCC2)cc1	0	-	-	0	0	61
CC(C)(c1ccc(O)cc1)c1ccc(O)c(C(=O)O)c1	0	-	-	0	0	0
CNC(=O)C1CC(=O)N(CCc2ccc(OC)c(OC)c2)C(=Nc2ccc(F)cc2)S1 (configuration not stated)	0	0	0	0	0	0
CC1(C)N=C(N)N=C(N)N1c1ccc(OCC(=O)N2CCOCC2)c(Cl)c1	0	-	-	0	83	0
CCN(C(=O)c1cnc(N2CCN(c3ncccn3)CC2)c2ccccc12)c1cccc(Cl)c1	0	0	0	0	0	65.7
CCCCOc1ccc(N2C(N)=NC(N)=NC23CCCCC3)cc1	0	0	0	0	0	0
Cc1nnsc1C(=O)N/N=C/c1ccccc1	0	0	0	0	0	0
COc1cc(C(=O)Nc2nc(-c3cccs3)cs2)cc(OC)c1OC	0	0	0	0	0	56.2
CC(C)(C)c1ccc(CC(=O)N2CCC2(C)C(=O)NCc2cccs2)cc1 (configuration not stated)	0	-	-	0	0	0
Cc1ccc(C)c(S(=O)(=O)N(C(=O)c2ccncc2)c2ccc(OC(=O)c3ccncc3)cc2)c1	0	0	0	68	0	84
CC(C)CN(C(=O)CN(C)CC(=O)Nc1ccccc1C#N)c1c(N)n(CC(C)C)c(=O)[nH]c1=O	0	-	-	0	0	0
COc1ccc(NC(=S)N/C(=N/CS(=O)(=O)c2ccccc2)c2ccccc2)cc1	0	0	0	0	0	51.6
Cc1c(C(=O)N(C)Cc2ccc(F)cc2)sc(=O)n1Cc1ccccc1C#N	0	-	-	0	0	0
CC(C)Cn1c(N)c(C(=O)COC(=O)c2ccc3c(c2)OCCO3)c(=O)n(C)c1=O	0	0	0	0	0	0
CCc1ccc(/C=C2\SC(=S)N(CCCC(=O)N(CCO)c3ccccc3)C2=O)cc1	65	-	-	0	92	0
CCN1CCN(CC(=O)Nc2sc3c(c2C#N)CCC(C)C3)CC1 (configuration not stated)	0	0	0	-	0	78
CCOC(=O)c1ccc(NC(=O)c2ccc(C)c(S(=O)(=O)N3CCOCC3)c2)cc1	0	0	0	73	70	96
Cc1ccc(-c2nn(-c3ccccc3)cc2NC(=O)CCl)cc1	0	0	0	0	56	0
C1=C(CCNc2ncnc3c2[nH]c2ccccc23)CCCC1	0	0	-	0	0	69
O=C(c1cccs1)c1no[n+]([O-])c1C(=O)c1cccs1	63	0	63	0	92	0
CC1(C(=O)NCc2ccccc2)CSCC(=O)N1Cc1cccc(F)c1 (configuration not stated)	0	-	-	-	0	-
O=C1c2ccccc2C(=O)c2cc(S(=O)(=O)Nc3ccccc3)ccc21	0	0	0	0	0	0
COC(=O)c1nn(-c2ccc(-c3ccccc3)cc2)cc1O	0	0	67.0	0	58.1	80.8
SMILES	HIF-2a inh	HSP90 refold inh	aSyn UTR inh	TROY NFkB inh	TRAIL sens C8	TWEAK Fn14 block
CC1=NCC(C)c2ccccc21 (configuration not stated)	0	-	-	0	0	0
Cc1ccc([C@@H]2C[C@H]3[C@@H](CN2S(=O)(=O)c2ccc(Cl)cc2)C(=O)C[C@@H](c2ccccc2)N3S(=O)(=O)c2ccc(C)cc2)cc1	0	-	-	0	0	0
CS(=O)(=O)N(CCc1ccccc1)CC(=O)NCc1ccco1	0	0	0	-	0	82
CCN(CC)CCN1CCN(c2cnc(C)cn2)CC1	0	-	-	0	0	0
CCCCCCNC(=O)O[C@H]1Cn2c(=O)ccc(=O)n2[C@@H]2CN(S(=O)(=O)c3ccc(C)cc3)C[C@]12O	0	-	-	0	0	89
COc1cccc(-c2nc(NCc3cccnc3)c3ccccc3n2)c1O	0	0	0	0	0	0
CCCS(=O)(=O)NC(=O)C1(C)CCCN(C(=O)c2ccc(SC(F)(F)F)cc2)C1 (configuration not stated)	0	-	-	0	0	0
CC(=O)OCCNc1cc(N2CCN(C)CC2)c2noc3c2c1C(=O)c1ccccc1-3	0	0	-	0	0	0
CC(=O)c1c(C)[nH]c(C(=O)OCC(=O)Nc2ccc(C)cc2[N+](=O)[O-])c1C	0	0	0	0	0	63.2
CN(C)/N=C/C=C1\CCC/C(=C\c2ccc(F)c(F)c2)C1=O	0	0	0	0	0	87
O=C(NCc1ccc(F)c(F)c1)C1Cc2c(-c3ccc4c(c3)OCO4)ccnc2O1 (configuration not stated)	0	-	-	0	0	0
Cc1cc(C(=O)Nc2sc3c(c2C#N)CCC(C)C3)no1 (configuration not stated)	0	0	0	0	55	0
COc1ccc(C2NC(c3ccc(OC)cc3)C(C)C(=O)C2C)cc1 (configuration not stated)	0	0	0	0	0	0
Cc1c(C(=O)Nc2ccncc2)sc2nc(-c3ccccc3)cn12	0	0	0	0	0	68
CCCCCCCC[n+]1cccc2c3ccccc3ccc21	0	0	0	54	59	83
Cc1ccc(/C(O)=C2/C(=O)C(=O)N(Cc3cccnc3)C2c2ccccn2)cc1 (configuration not stated)	0	0	0	0	0	0
CCNC(=O)c1cc2c(c(-c3cccc(-c4cccc(C(=O)N(C)C)c4)c3)n1)[C@@H](CCO)N(S(=O)C(C)(C)C)C2 (some centres not stated)	0	-	-	0	0	0
Cc1c(/C=N/NC(=O)c2ccc(O)cc2)c2ccccn2c1C(=O)c1ccc(F)cc1	0	0	0	0	0	54
Cc1nc(Nc2nc3ccccc3o2)nc(C)c1C	0	0	0	0	0	57
CCC(C(N)=O)N1C(=O)C2C3CCC(C3)C2C1=O (configuration not stated)	0	-	-	0	0	0
COc1ccc(-c2ncn(CCC#N)c2[N+](=O)[O-])cc1	0	0	0	0	0	0
CCOc1ccc(NC(=O)CN(C)C(=O)/C=C/c2ccc(S(=O)(=O)N3CCCCCC3)cc2)cc1OCC	0	-	0	0	0	0
Cc1ccc(S(=O)(=O)N2[C@H](CC(=O)c3ccc(Cl)c(Cl)c3)OC[C@@H]2C(C)C)cc1	0	-	-	-	0	-
COC(=O)c1cc(C(=O)N2CCN(c3cccc(C)c3C)CC2)cc([N+](=O)[O-])c1	0	0	78.0	0	0	0
CCOC(=O)[C@]12CCCC=C1N(CCc1ccc(OC)c(OC)c1)C(=O)[C@H](CC(=O)N1CCCCC1)C2	0	-	-	-	0	-
CC1(C)N=C(N)N=C(N)N1CCCCc1ccccc1	0	-	-	0	67	0
